Test results from PubChem BioAssay (EPA / NIEHS).
Activity calls are given as the source filed them. How the source made its calls: active means hit-call score of the fitted dose curve at least 0.9, where 1 is the maximum; inactive means score below 0.9.

Columns and labels:
[1] = ATG_CRE_CIS: Attagene CIS-FACTORIAL HepG2 Assay for human cAMP Responsive Element (CRE) binding protein 3 (AID 2282926); conditions: HepG2 CRE cis-reporter, Attagene multiplexed mRNA; actives raise or lower the signal
Summary of the method: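 Assay format: transient reporter transfection of HepG2, 24 h treatment, total RNA isolation with DNase I step. Reporter abundance read by fluorescence after PCR and capillary separation; DMSO-normalised gain or loss fitting.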

[2] = molecular target: CCAAT/enhancer-binding protein beta (Homo sapiens) (UniProt P17676); assay: ATG_C_EBP_CIS: Attagene CIS-FACTORIAL HepG2 Assay for human CCAAT/Enhancer Binding Protein (C/EBP) beta (AID 2282927); conditions: HepG2 Attagene cis-factorial transcription factor reporter; actives raise or lower the signal
Sequence of CCAAT/enhancer-binding protein beta (Homo sapiens) (P17676 whole entry, looked up): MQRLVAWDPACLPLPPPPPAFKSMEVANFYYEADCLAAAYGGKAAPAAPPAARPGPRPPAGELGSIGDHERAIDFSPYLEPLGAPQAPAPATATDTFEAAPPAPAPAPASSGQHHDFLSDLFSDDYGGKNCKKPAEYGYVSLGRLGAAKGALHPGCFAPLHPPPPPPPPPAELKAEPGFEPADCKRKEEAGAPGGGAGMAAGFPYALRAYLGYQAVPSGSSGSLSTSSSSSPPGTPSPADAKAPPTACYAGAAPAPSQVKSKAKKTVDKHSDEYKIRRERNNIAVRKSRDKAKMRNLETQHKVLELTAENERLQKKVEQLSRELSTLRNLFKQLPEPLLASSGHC
Summary of the method: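 RT-PCR/capillary electrophoresis fluorescence of reporter mRNA, 24 h post-dose, in HepG2 cells carrying transfected cis-promoter reporter units. Bidirectional curve fitting against DMSO baseline captures gain or loss of signal.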

[3] = ATG_DR4_LXR_CIS: Attagene CIS-FACTORIAL HepG2 Assay for human Liver X Receptor (LXR), DR4 submotif (AID 2282929); conditions: HepG2 Attagene DR4 cis-reporter, mRNA transcription; actives raise or lower the signal
Summary of the method: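 Cells were transfected with multiple reporter transcription units, exposed to chemicals for 24 hours, then lysed for RNA. Reporter mRNA induction was measured by RT-PCR with capillary electrophoresis detection and fitted in both directions relative to DMSO.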

[4] = molecular target: Aryl hydrocarbon receptor (Homo sapiens) (UniProt P35869); assay: ATG_Ahr_CIS: Attagene CIS-FACTORIAL HepG2 Assay for human Aryl Hydrocarbon Receptor (Ahr) (AID 2282930); conditions: HepG2 AhR cis-factorial reporter transcription; actives raise or lower the signal
Sequence of Aryl hydrocarbon receptor (Homo sapiens) (P35869 whole entry, looked up): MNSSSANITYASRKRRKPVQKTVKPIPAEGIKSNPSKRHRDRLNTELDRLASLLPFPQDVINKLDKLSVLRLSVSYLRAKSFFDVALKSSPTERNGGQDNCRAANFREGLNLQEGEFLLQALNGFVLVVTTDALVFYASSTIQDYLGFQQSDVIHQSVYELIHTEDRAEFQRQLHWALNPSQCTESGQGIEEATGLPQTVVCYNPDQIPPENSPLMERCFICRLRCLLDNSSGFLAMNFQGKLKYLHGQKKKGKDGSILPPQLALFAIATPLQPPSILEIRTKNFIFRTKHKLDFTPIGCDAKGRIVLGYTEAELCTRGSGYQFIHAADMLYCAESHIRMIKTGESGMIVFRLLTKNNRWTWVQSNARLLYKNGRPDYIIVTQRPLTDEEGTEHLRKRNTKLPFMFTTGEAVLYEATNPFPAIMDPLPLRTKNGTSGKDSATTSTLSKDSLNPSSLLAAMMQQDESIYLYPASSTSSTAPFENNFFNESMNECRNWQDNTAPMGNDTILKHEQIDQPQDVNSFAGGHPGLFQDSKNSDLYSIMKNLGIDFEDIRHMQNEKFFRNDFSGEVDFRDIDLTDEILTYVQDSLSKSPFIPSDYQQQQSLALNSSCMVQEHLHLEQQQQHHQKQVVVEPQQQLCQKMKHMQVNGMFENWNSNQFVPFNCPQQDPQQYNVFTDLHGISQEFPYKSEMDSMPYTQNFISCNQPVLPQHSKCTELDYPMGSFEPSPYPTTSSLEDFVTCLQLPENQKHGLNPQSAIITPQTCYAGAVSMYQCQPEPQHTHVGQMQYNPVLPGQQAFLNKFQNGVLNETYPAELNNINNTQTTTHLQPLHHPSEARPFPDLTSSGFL
Summary of the method: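 HepG2 cells transiently transfected with cis-element-driven multiplexed reporter transcription units; endogenous transcription factor activity measured as reporter mRNA 24 h after dosing. RT-PCR, 6-FAM labelling, HpaI digestion, capillary electrophoresis; bidirectional fitting versus DMSO baseline.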

[5] = ATG_AP_1_CIS: Attagene CIS-FACTORIAL HepG2 Assay for human Activator Protein 1 (AP-1) (AID 2282931); conditions: HepG2 Attagene cis-factorial AP-1 reporter mRNA; actives raise or lower the signal
Summary of the method: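 Endogenous transcription-factor activity in human HepG2 liver cells is read through a cis-promoter reporter transcript, sampled 24 h after dosing. Detection uses RT-PCR with capillary electrophoresis; values come from bidirectional fitting relative to DMSO.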

[6] = ATG_BRE_CIS: Attagene CIS-FACTORIAL HepG2 Assay for human Bone Morphogenetic Protein (BMP) Response Element (BRE) (AID 2282933); conditions: HepG2 BMP response element reporter, Attagene transcription factor profiling; actives raise or lower the signal
Summary of the method: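 Transient MRTU transfection of human HepG2 liver cells; 24 h compound treatment; total RNA isolated, reverse-transcribed, PCR-amplified, 6-FAM labelled, HpaI-cut, capillary electrophoresis. DMSO = negative control/baseline, bidirectional fit.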

[7] = molecular target: Transcription factor E2F1 (Homo sapiens) (UniProt Q01094); assay: ATG_E2F_CIS: Attagene CIS-FACTORIAL HepG2 Assay for human E2F Transcription Factor 1 (AID 2282935); conditions: HepG2 Attagene cis-reporter, E2F reporter RNA transcripts; actives raise or lower the signal
Sequence of Transcription factor E2F1 (Homo sapiens) (Q01094 whole entry, looked up): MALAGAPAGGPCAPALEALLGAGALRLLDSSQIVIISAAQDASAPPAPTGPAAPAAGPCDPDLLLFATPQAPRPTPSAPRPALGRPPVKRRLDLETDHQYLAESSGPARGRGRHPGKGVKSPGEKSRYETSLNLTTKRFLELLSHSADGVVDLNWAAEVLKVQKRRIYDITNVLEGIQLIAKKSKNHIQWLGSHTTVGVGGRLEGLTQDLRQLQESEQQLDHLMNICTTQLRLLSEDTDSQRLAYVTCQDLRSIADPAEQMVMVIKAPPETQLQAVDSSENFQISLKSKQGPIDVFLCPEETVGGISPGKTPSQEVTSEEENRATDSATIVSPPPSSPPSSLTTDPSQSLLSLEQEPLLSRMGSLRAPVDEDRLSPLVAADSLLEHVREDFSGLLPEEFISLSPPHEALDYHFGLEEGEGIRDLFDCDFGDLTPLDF
Summary of the method: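 First, HepG2 cells were transfected with reporter transcription units. Next, they were dosed for 24 h. Then RNA was isolated, converted to cDNA, PCR-amplified, FAM-labeled, HpaI-digested and analyzed by capillary electrophoresis.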

[8] = ATG_E_Box_CIS: Attagene CIS-FACTORIAL HepG2 Assay for human Enhancer Box (E-box) (AID 2282936); conditions: HepG2 E-box cis-reporter transcription, actives raise or lower the signal
Summary of the method: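 Endogenous transcription factor activity was sensed in human HepG2 liver cells through transfected cis-promoter reporter units. After 24 h of dosing, total RNA was reverse-transcribed and reporter cDNA resolved by capillary electrophoresis.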

[9] = ATG_M_61_CIS: Attagene CIS-FACTORIAL HepG2 Assay for M61 Transcription Factor (Internal Marker) (AID 2282937); conditions: HepG2 Attagene CIS-FACTORIAL M61 internal marker reporter; actives raise or lower the signal
Summary of the method: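 Cells were transfected with reporter units under cis-regulatory promoters, treated with chemicals for 24 h, then lysed for RNA. Reporter transcripts were quantified by RT-PCR and capillary electrophoresis, and activity was fitted bidirectionally against DMSO.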

[10] = ATG_M_19_CIS: Attagene CIS-FACTORIAL HepG2 Assay for M19 Transcription Factor (Internal Marker) (AID 2282939); conditions: HepG2 Attagene CIS-FACTORIAL M19 internal marker reporter; actives raise or lower the signal
Summary of the method: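 Transfect HepG2 with MRTU reporter library → dose chemical, 24 h → isolate total RNA, reverse-transcribe with oligo(dT) → PCR, 6-FAM label, HpaI cut (2 h, 37 C) → capillary electrophoresis. Bidirectional fit vs DMSO.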

[11] = ATG_ERE_CIS: Attagene CIS-FACTORIAL HepG2 Assay for Estrogen Response Element (ERE) (AID 2282940); conditions: HepG2 ERE cis-reporter, Attagene RNA transcript; actives raise or lower the signal
Summary of the method: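 Transient MRTU transfection of human HepG2; cis-element promoters; 24 h dosing; total RNA → RT (oligo dT) → PCR → 6-FAM primer extension → HpaI digest → CE fluorescence. Bidirectional fit, DMSO baseline.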

[12] = ATG_Ets_CIS: Attagene CIS-FACTORIAL HepG2 Assay for human Erythroblast Transformation Specific (ETS) (AID 2282941); conditions: HepG2 ETS cis-reporter transcription, actives raise or lower the signal
Summary of the method: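 Multiplexed reporter transcript profiling: HepG2, 24 h treatment, total RNA to cDNA, PCR, 6-FAM labelling, HpaI cut, capillary electrophoresis. Gain- or loss-of-signal fitted against DMSO.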

[13] = molecular target: Hepatocyte nuclear factor 3-beta (Homo sapiens) (UniProt Q9Y261); assay: ATG_FoxA2_CIS: Attagene CIS-FACTORIAL HepG2 Assay for human Forkhead box A2 (FOXA2) (AID 2282942); conditions: HepG2 cis-reporter transcription factor activity, 24 h; actives raise or lower the signal
Sequence of Hepatocyte nuclear factor 3-beta (Homo sapiens) (Q9Y261 whole entry, looked up): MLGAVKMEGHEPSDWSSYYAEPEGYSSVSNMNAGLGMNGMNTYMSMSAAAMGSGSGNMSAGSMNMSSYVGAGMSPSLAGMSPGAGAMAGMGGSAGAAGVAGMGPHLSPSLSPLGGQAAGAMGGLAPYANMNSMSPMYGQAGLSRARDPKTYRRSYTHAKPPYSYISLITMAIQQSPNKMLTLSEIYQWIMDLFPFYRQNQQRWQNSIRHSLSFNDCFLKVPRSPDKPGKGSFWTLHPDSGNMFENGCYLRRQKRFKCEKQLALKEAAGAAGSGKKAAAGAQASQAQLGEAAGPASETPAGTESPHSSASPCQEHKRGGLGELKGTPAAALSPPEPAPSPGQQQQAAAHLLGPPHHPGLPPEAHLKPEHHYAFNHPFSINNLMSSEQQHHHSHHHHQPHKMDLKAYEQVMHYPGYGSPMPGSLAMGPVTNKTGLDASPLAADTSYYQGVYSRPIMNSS
Summary of the method: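 Endogenous transcription factor activity was read in HepG2 cells carrying transiently transfected cis-promoter reporter units. After 24 h dosing, reporter mRNA was quantified by RT-PCR and capillary electrophoresis, and values fitted bidirectionally versus DMSO.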

[14] = ATG_FoxO_CIS: Attagene CIS-FACTORIAL HepG2 Assay for human Forkhead box O (FoxO) (AID 2282943); conditions: HepG2 Attagene cis-reporter, FoxO element, mRNA; actives raise or lower the signal
Summary of the method: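 HepG2 cells transiently transfected with cis-promoter-driven multiple reporter transcription units; 24 h after chemical dosing, reporter mRNA quantified by RT-PCR, fluorescent primer extension, HpaI digestion and capillary electrophoresis. Bidirectional fitting versus DMSO baseline.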

[15] = ATG_GLI_CIS: Attagene CIS-FACTORIAL HepG2 Assay for human Zinc Finger Protein GLI1 (AID 2282945); conditions: HepG2, Attagene cis-factorial reporter mRNA, GLI element; actives raise or lower the signal
Summary of the method: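 HepG2 cells transiently transfected with cis-promoter multiplexed reporter units report endogenous transcription factor activity. After 24 h chemical exposure, reporter mRNA was quantified by RT-PCR, 6-FAM labelling, HpaI digestion and capillary electrophoresis, with bidirectional fitting against DMSO.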

[16] = ATG_AP_2_CIS: Attagene CIS-FACTORIAL HepG2 Assay for human Activator Protein 2 (AP-2) (AID 2282932); conditions: HepG2 AP-2 cis-reporter, Attagene transcription factor profiling; actives raise or lower the signal
Summary of the method: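 Cells (HepG2) transfected with promoter-driven reporter constructs, treated 24 h. Total RNA reverse-transcribed, reporter cDNA PCR-amplified, FAM-labelled by primer extension, digested, resolved by capillary electrophoresis. Activity fitted both directions versus DMSO.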

[17] = molecular target: Retinoic acid receptor alpha (Homo sapiens) (UniProt P10276); assay: ATG_DR5_RAR_CIS: Attagene CIS-FACTORIAL HepG2 Assay for human Retinoic Acid Receptor Alpha (RARE), DR5 submotif (AID 2282934); conditions: HepG2 Attagene cis-factorial RARE DR5 reporter, mRNA; actives raise or lower the signal
Sequence of Retinoic acid receptor alpha (Homo sapiens) (P10276 whole entry, looked up): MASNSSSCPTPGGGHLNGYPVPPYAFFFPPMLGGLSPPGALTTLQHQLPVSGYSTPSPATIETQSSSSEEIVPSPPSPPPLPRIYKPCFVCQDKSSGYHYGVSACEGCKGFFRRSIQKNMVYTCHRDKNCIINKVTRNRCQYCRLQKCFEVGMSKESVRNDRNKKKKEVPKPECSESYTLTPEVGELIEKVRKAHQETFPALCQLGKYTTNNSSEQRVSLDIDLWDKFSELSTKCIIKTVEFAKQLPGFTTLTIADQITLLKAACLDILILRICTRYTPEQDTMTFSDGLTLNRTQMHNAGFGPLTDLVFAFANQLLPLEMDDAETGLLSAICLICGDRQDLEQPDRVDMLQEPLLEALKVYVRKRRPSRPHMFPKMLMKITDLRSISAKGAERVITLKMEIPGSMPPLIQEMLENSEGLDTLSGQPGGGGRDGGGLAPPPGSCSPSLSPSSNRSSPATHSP
Summary of the method: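 HepG2 cells transiently transfected with multiplexed reporter units under cis (DR5 RARE) promoters, so endogenous transcription factor activity is measured. After 24 h compound exposure, reporter mRNA is quantified by RT-PCR with fluorescent labelling and capillary electrophoresis; bidirectional fitting versus DMSO.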

[18] = ATG_EGR_CIS: Attagene CIS-FACTORIAL HepG2 Assay for human Early Growth Response 1 (EGR1) (AID 2282938); conditions: HepG2 Attagene CIS-FACTORIAL EGR reporter mRNA; actives raise or lower the signal
Summary of the method: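 Endogenous TF activity in HepG2 liver cells was gauged through cis-promoter reporter constructs transiently transfected. After 24 h dosing, reporter mRNA was quantified by RT-PCR and capillary electrophoresis, and curves fitted in both directions versus DMSO.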

[19] = ATG_GATA_CIS: Attagene CIS-FACTORIAL HepG2 Assay for human GATA Binding Protein (AID 2282944); conditions: HepG2 GATA cis-element reporter, Attagene multiplex mRNA; actives raise or lower the signal
Summary of the method: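 Transient MRTU transfection, HepG2, 24 h compound exposure. Total RNA → oligo(dT) RT → PCR → 6-FAM primer extension → HpaI cut → CE. Bidirectional fit vs DMSO.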

Measured: AC50

C[C@]12CC[C@H]3[C@@H](CCC4=CC(=O)CC[C@@]43C)[C@@H]1CC[C@@H]2C(=O)CO
active: [6] 100 µM | [11] 0.635 µM
not listed: [16] | [17] | [18] | [19]
inactive: all other assays above

O=c1[nH]c(=O)n([C@H]2CCCO2)cc1F
not listed: [11] | [12] | [13]
inactive: all other assays above

CC(=O)Nc1ccc(C)cc1C
not listed: [10] | [11] | [16] | [17]
inactive: all other assays above

CCCCCCCCCCCCOCCO
active: [3] 51.7 µM | [4] 33.4 µM | [5] 50.2 µM | [8] 50.6 µM | [13] 47.6 µM | [14] 56.6 µM | [15] 60.7 µM
not listed: [6] | [11] | [16] | [18]
inactive: all other assays above

CCCCNC(=O)NS(=O)(=O)c1ccc(C)cc1
not listed: [5] | [10] | [11] | [17]
inactive: all other assays above

Cc1ccc(O)c(C(C)(C)C)c1
active: [3] 100 µM | [5] 100 µM | [10] 148 µM | [15] 173 µM
not listed: [11] | [13] | [17] | [18] | [19]
inactive: all other assays above

C=O
not listed: [7] | [11] | [18]
inactive: all other assays above

COC(C)CCO (stereo not drawn)
active: [5] 42.4 µM
not listed: [10] | [11]
inactive: all other assays above
